The whole screen tested about 310,000 compounds, of which about 14,000 (4.5%) showed an effect of 50% or more. Effects have a minus sign here. Shown is part of a subset that was picked to be rich in strong results.
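Also: peak tail current of the secondary pulse compared with the same well before compound.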

human ether-à-go-go-related gene (hERG) potassium channel, sequence (Q12809 whole entry, looked up): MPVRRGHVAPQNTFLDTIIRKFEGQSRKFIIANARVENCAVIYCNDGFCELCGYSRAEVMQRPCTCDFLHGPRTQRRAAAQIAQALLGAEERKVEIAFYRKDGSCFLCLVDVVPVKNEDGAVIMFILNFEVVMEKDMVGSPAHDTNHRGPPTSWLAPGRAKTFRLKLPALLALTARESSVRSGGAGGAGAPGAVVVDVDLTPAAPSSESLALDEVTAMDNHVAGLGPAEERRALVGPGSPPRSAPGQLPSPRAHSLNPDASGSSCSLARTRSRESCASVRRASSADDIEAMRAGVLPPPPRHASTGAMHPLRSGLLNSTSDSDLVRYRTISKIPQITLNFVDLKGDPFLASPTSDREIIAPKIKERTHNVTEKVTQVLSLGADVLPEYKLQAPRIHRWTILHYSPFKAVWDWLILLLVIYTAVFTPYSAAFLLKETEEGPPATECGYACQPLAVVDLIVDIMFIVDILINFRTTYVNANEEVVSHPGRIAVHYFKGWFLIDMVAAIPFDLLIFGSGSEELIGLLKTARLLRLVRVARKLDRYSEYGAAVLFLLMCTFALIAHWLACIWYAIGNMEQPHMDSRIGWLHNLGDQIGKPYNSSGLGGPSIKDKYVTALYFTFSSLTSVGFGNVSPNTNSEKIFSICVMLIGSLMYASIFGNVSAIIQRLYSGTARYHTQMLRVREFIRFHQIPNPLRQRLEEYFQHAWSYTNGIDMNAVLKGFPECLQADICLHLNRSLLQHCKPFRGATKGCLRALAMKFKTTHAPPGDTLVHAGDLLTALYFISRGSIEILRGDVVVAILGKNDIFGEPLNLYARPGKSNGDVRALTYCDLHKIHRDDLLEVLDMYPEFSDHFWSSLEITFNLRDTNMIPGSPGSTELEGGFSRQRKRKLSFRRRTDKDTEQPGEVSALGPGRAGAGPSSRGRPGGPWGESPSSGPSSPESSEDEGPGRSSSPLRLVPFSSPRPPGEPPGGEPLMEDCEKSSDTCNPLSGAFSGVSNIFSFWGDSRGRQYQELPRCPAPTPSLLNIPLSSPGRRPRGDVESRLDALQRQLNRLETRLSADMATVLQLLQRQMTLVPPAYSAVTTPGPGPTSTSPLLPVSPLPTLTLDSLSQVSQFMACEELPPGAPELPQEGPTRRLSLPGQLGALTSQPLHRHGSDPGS

The test addresses human ether-à-go-go-related gene (hERG) potassium channel (human, UniProt Q12809). The test can be described thus: primary screen, population patch clamp on CHO cells stably expressing hERG; higher = less effect of the substance.
Regarding `Cc1c(OC(C)C(=O)NC2CC(C)(C)NC(C)(C)C2)ccc2c3c(c(=O)oc12)CCC3` (stereo not drawn), the “hERG current change (%, negative = inhibition) at 10uM” value is 12.5%. As for `COc1ccc(S(=O)(=O)N/N=C(/C)c2ccncc2)cc1OC`, the figure is -1.27%; as for `O=C1NC(=O)C(CCc2ccncc2)(c2ccccc2)C(=O)N1`, 5.76%; as for `CCC/C(O)=C1\C(=O)CC(C)(C)CC1=Nc1ccccc1OC`, -13.4%. On to `CC(=O)c1ccc(Oc2ncnc(N)c2[N+](=O)[O-])cc1`, for which the “hERG current change (%, negative = inhibition) at 10uM” value came out at 12.4%. As for `O=C(CSc1nc2cc(Cl)ccc2s1)c1ccco1`, the figure is 2.2%; as for `CCOC(=O)C1(CCCc2ccccc2)CCN(C(=O)[C@@H]2C[C@@H](C)NC(=S)N2)CC1`, -25.1%. As for `Cc1nnc(SC(C)C(=O)Nc2ccc(S(=O)(=O)N3CCCCC3)cc2)s1` (stereo not drawn), the figure is -18.4%. Turning to `CCOC(=O)N/N=C/C=C/c1ccccc1`, the “hERG current change (%, negative = inhibition) at 10uM” value was 1.98%. As to `CCOC(=O)N1CCC(NC(=O)CS(=O)(=O)Cc2nc(-c3ccc(OC)cc3)oc2C)CC1`, the “hERG current change (%, negative = inhibition) at 10uM” value is reported as 13.3%. For the compound `COc1cccc(CCC(=O)N2CCC(n3nccc3NC(=O)C3CCOC3)CC2)c1` (stereo not drawn), the “hERG current change (%, negative = inhibition) at 10uM” value stood at 14.9%.

Regarding `CC(C)CN1CCC(=O)N([C@H](COc2ccccc2)Cc2ccccc2)CC1`, the “hERG current change (%, negative = inhibition) at 10uM” value is -71.7%. As for `CC(C)N(CCCNC(=O)Cn1ncc2c([nH]c3ccccc32)c1=O)Cc1ccccc1`, the figure is -48.1%; as for `COc1ccc(Cc2nnc(SCC(=O)Nc3ccc(C)cc3C)[nH]c2=O)cc1`, -16.8%. `CN(C)c1ccc(CN2CCCCC2)cc1`: the “hERG current change (%, negative = inhibition) at 10uM” value is recorded as 14.9%.

Take `Cl.N=c1n(CCO)c2ccccc2n1Cc1ccc(Cl)cc1`: the “hERG current change (%, negative = inhibition) at 10uM” value is -40.1%.

For `Cl.c1ccc(CN2C3=NCCCN3c3ccccc32)cc1`, the “hERG current change (%, negative = inhibition) at 10uM” value is -57.5%.

For `O=C(c1ccccc1C(=O)N1CCN(c2ccccc2)CC1)N1CCN(c2ccccc2)CC1`, the “hERG current change (%, negative = inhibition) at 10uM” value turned out to be -29.7%. As for `CC(Oc1ccc(Br)cc1)C(=O)Nc1ccc(S(=O)(=O)N(C)C2CCN(C)CC2)cc1` (stereo not drawn), the figure is -26.7%; as for `COc1ccccc1N1CCN(CC(=O)Nc2ccnn2C2CCCC2)CC1`, 3.01%. As for `O=C(CN1CCN(Cc2ccccc2)CC1)Nc1ccc(Br)cc1`, the figure is -71.9%.

Consider `CCOc1ccc(C(=O)Nc2ccccc2C#N)cc1[N+](=O)[O-]`, for which the “hERG current change (%, negative = inhibition) at 10uM” value is -55.6%. As for `CCNc1nc(Oc2ccc(C(=O)OCC)cc2)nc(N2CCOCC2)n1`, the figure is -6.59%. Regarding `CN1C(=O)/C(=C/c2cccn2-c2ccc3ccccc3c2)C(=O)NC1=S`, the “hERG current change (%, negative = inhibition) at 10uM” value was 12.2%.

Turning to `Cc1noc(C)c1COC(=O)C1CC(O)CN1S(=O)(=O)c1ccc(Cl)cc1` (stereo not drawn), the “hERG current change (%, negative = inhibition) at 10uM” value was -8.48%.

`COc1ccc(CC(=O)NCC2CCCN(Cc3ccc(SC)cc3)C2)cc1` (stereo not drawn): the “hERG current change (%, negative = inhibition) at 10uM” value is listed as -67.5%. Consider `CCOc1ccccc1N1CCN(Cc2ccco2)CC1`, for which the “hERG current change (%, negative = inhibition) at 10uM” value is -14.9%. Consider `Cc1nnc(NC(=O)CCSc2ccccc2)s1`, for which the “hERG current change (%, negative = inhibition) at 10uM” value was 1.73%. The value for `O=S(=O)(c1ccccc1)N1CCN(Cc2ccccc2)CC1` was 19.3%; that for `O=C(c1c[nH]c2ccccc12)N1CCN(Cc2ccccc2)CC1` was -13.5%; that for `COc1ccc(C(c2nnnn2Cc2ccccc2)N2CCN(c3ccccc3)CC2)cc1.Cl` (stereo not drawn) was -6.94%. Turning to `CCOc1cc(CNC(C)(C)CO)cc(Br)c1OCc1ccc(Cl)cc1Cl`, the “hERG current change (%, negative = inhibition) at 10uM” value was -12.1%. Turning to `CCOC(=O)C1(c2ccccc2)CCN(CCC(C#N)(c2ccccc2)c2ccccc2)CC1.Cl`, the “hERG current change (%, negative = inhibition) at 10uM” value was -25%. The value for `COc1ccc(CNC(=O)C2CCN(S(=O)(=O)c3cccnc3)CC2)cc1` was 12.9%; that for `CCOC(=O)C1CCN(Cc2cc(C(C)(C)C)c(O)c(C(C)(C)C)c2)CC1` was -63.1%; that for `Cn1c(=O)c2c(nc(NCc3ccc4c(c3)OCO4)n2C)n(C)c1=O` was -13.1%.

Consider `Cc1ccc(S(=O)(=O)c2nc(NN(C)C)sc2Cl)cc1`, for which the “hERG current change (%, negative = inhibition) at 10uM” value was -5.48%. As for `COc1ccc(C)cc1S(=O)(=O)N(C)CC(=O)N1CCC(C)CC1`, the figure is 22.8%; as for `COc1cc(CN2CCC(n3nccc3NC(=O)c3ccc4c(c3)OCO4)CC2)ccc1O`, -6.7%; as for `O=C(CSc1ccc2nnc(-c3ccccn3)n2n1)Nc1nccs1`, -27.6%. The value for `c1ccc(CN2CCN(Cc3ccc4ccccc4c3)CC2)cc1` was 5.24%; that for `Cc1cccc(C)c1NC(=O)N1C2CCC1CC(O)(c1cccnc1)C2` (stereo not drawn) was 20.2%; that for `c1ccc(-c2cn(CC3CCCCC3)nn2)cc1` was -1.74%. The value for `N#Cc1cnc(Nc2ccc(F)cc2)nc1N` was -2.18%; that for `c1ccc(-n2c(Sc3cnccn3)nnc2-c2cccs2)cc1` was -33.3%; that for `Cc1ccn2c(=O)c(NC(=O)COc3ccccc3)c(C)nc2c1` was -56.9%.

In the case of `O=[N+]([O-])c1ccc(Cl)c(S(=O)(=O)/N=C(/c2ccccc2)N2CCOCC2)c1`, the “hERG current change (%, negative = inhibition) at 10uM” value is on record as 3.91%.

For the compound `CC(C)N1CCc2c(sc(NC(=O)CCS(=O)(=O)c3ccccc3)c2C#N)C1.Cl`, the “hERG current change (%, negative = inhibition) at 10uM” value is listed as -9.63%. The value for `COc1ccc(-n2c(CNC(=O)c3cccs3)n[nH]c2=S)cc1` was 27.7%; that for `CCc1ccc(C(=O)C(C)OC(=O)C2COc3ccccc3O2)cc1` (stereo not drawn) was -18.9%. Consider `Cc1c(CC(=O)O)c(=O)oc2c(C)c(OCc3c(F)cccc3Cl)ccc12`, for which the “hERG current change (%, negative = inhibition) at 10uM” value is 5.53%. Regarding `Cc1cc(C)c(S(=O)(=O)NCC2CCC(C(=O)NCCCN3CCC(C)CC3)CC2)c(C)c1` (stereo not drawn), the “hERG current change (%, negative = inhibition) at 10uM” value is on record as -77.2%.

Consider `Cc1ccc(-n2cc(-c3ccc([N+](=O)[O-])cc3)[nH]c2=S)c(C)c1`, for which the “hERG current change (%, negative = inhibition) at 10uM” value is given as -51.3%. As for `CN1CCN(C2CCCCC2NS(=O)(=O)c2ccc(Cl)cc2)CC1` (stereo not drawn), the “hERG current change (%, negative = inhibition) at 10uM” value is reported as -29.8%. For `Cc1cccc(NC(=S)N2CCN(C(=O)c3ccco3)CC2)c1`, the “hERG current change (%, negative = inhibition) at 10uM” value is on record as -9.36%. As to `Nc1cc(=O)nc(SCC(=O)Nc2cccc3ccccc23)n1CCc1ccccc1`, the “hERG current change (%, negative = inhibition) at 10uM” value is -7.07%. The value for `Cc1nc(N2CCC(C(N)=O)CC2)c2nnn(Cc3ccccc3)c2n1` was 16.3%; that for `O=C(COC(=O)C1CCN(S(=O)(=O)c2cccc3cccnc23)CC1)c1ccc([N+](=O)[O-])cc1` was 13.1%; that for `COc1ccc(-n2nc3c(N4CCC(C(=O)N5CCCCCC5)CC4)nnc(C)c3c2C)cc1` was -53.7%.

On to `COc1cccc(CN(C)Cc2nc3cc(C(F)(F)F)ccc3c(=O)[nH]2)c1`, for which the “hERG current change (%, negative = inhibition) at 10uM” value is -3.19%. Consider `COCCN1Cc2cccc(C(=O)N3CCN(c4cc(C)ccc4C)CC3)c2C1=O`, for which the “hERG current change (%, negative = inhibition) at 10uM” value is listed as -16.5%. The value for `O=C(Nc1ccnn1C1CCN(C/C=C/c2ccccc2)CC1)c1ccccc1` was -73.7%; that for `COCCN(Cc1cc2cc3c(cc2nc1Cl)OCO3)C(=O)c1ccc(C)cc1` was -53.2%; that for `CS(=O)(=O)N1CCN(c2ccccc2NC(=O)Cc2ccc(Cl)cc2)CC1` was -38.4%. For the compound `COc1ccccc1C(=O)N/C(=C\c1ccc(Br)cc1)C(=O)N1CCCC1`, the “hERG current change (%, negative = inhibition) at 10uM” value came to -48.6%. As for `CCn1cnc2sc(C(=O)N(Cc3ccc(N(C)C)cc3)Cc3ccco3)c(C)c2c1=O`, the figure is -22.2%; as for `Cc1cc(Nc2ccc(N3CCOCC3)cc2)c2cccc(C)c2n1.Cl`, -56.6%. The value for `O=C(COc1ccc2c(c1)CCC2)N1CCN(c2ccc(F)cc2)CC1` was -2.53%; that for `Cc1cccn2c(=O)c3cc(C(=O)NCC4CCCO4)c(=N)n(CC4CCCO4)c3nc12` (stereo not drawn) was -81.9%; that for `Cc1ccc(OCC(=O)Nc2nnc(S(=O)(=O)N3CCC(C)CC3)s2)cc1` was 19.2%.

For the compound `CCOc1ccc(OCC)c(NC(=O)C2CCCN(C(=O)c3ccc(Cl)cc3)C2)c1` (stereo not drawn), the “hERG current change (%, negative = inhibition) at 10uM” value is -34%. Consider `Cc1cccc(C(=O)NCCCN(C)CCCNC(=O)c2cccc(C)c2)c1`, for which the “hERG current change (%, negative = inhibition) at 10uM” value is given as -52.2%.

As for `CCCCC(=O)Nc1c(O)c2ccccc2[nH]c1=O`, the “hERG current change (%, negative = inhibition) at 10uM” value is reported as -0.31%. The value for `Cc1cc(C(=O)COC(=O)C(C)NC(N)=O)c(C)n1Cc1ccco1` (stereo not drawn) was 10.5%. For `Cl.O=C(/C=C/c1ccccc1)Nc1ccc(N2CCCCC2)cc1`, the “hERG current change (%, negative = inhibition) at 10uM” value is recorded as 5.7%. For `CCN(CC)CCSc1nnc(Nc2ccccc2)n1-c1ccccc1`, the “hERG current change (%, negative = inhibition) at 10uM” value is on record as -75.9%. As for `CC(C)Oc1ccc(C(=O)NC2CCCCC2)cc1`, the figure is 10.3%.

In the case of `CCc1ccc(OCC(=O)NNC(=O)c2c(CC)noc2C)cc1`, the “hERG current change (%, negative = inhibition) at 10uM” value is listed as 10.8%.

Regarding `Cc1c(CC(=O)N2CCN(C(=O)C3COc4ccccc4O3)CC2)c(=O)oc2cc(O)cc(O)c12` (stereo not drawn), the “hERG current change (%, negative = inhibition) at 10uM” value turned out to be 24.8%. As for `C/C(=N\NC(=O)c1ccccc1O)c1ccc(Br)s1`, the figure is 11%; as for `O=C(NC1CCCCCC1)c1ccc2nc3cc(Cl)ccc3c(=O)n2c1`, 7.94%; as for `O=C(NCc1ccccn1)c1cn(-c2ccccc2)nc1-c1ccc(Cl)cc1`, -1.67%. The value for `COc1ccc(NC(=O)CSc2nc(=O)n(CCN3CCOCC3)c3c2CCC3)cc1` was 0.105%; that for `CCOC(=O)CSc1nc(-c2ccc3c(c2)OCO3)ccc1C#N` was 7.3%.

(Values after PMC4336329 (PLoS ONE, 2015).)
